Results filed as inconclusive are left out. Calls of active or inactive are those of the source. The call rests on the fitted dose curve; in most records, active means well fitted inhibition curve with a large enough effect; inconclusive means small, poorly fitted or top-dose-only effect; inactive means flat fitted curve, though single readings scatter.
Legend:
Assay in all cases: qHTS profiling for inhibitors of Plasmodium falciparum proliferation (AID 504749); further: nearly all actives have a fitted effect of over 60% in size
Details in all cases: P. falciparum in erythrocytes, SYBR Green DNA, 72 h; series mostly up to 28.7 µM
CP201 = test system: CP201
How it was run: (§1)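 Parasite proliferation within erythrocytes, 72 h exposure. Endpoint: SYBR Green I fluorescence after overnight lysis at room temperature. Controls: 0.29 uM artemisinin, DMSO.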

CP203 = test system: CP203
How it was run: as §1

CP211 = test system: CP211
How it was run: as §1

CP215 = test system: CP215
How it was run: as §1

CP217 = test system: CP217
How it was run: as §1

CP237 = test system: CP237
How it was run: as §1

CP238 = test system: CP238
How it was run: as §1

CP247 = test system: CP247
How it was run: as §1

CP250 = test system: CP250
How it was run: as §1

CP252 = test system: CP252
How it was run: as §1

Measured: Potency
Potency means the concentration at half of the fitted maximal effect.

O=c1[nH]cnc2[nH]ncc12
inactive: all assays above

O=C1CCC(N2C(=O)c3ccccc3C2=O)C(=O)N1 (stereo not drawn)
inactive: all assays above

Nc1nc2ccc(OC(F)(F)F)cc2s1
inactive: all assays above

CC(C[N+](C)(C)C)OC(N)=O (stereo not drawn)
inactive: all assays above

CCc1ccc(CCOc2ccc(CC3SC(=O)NC3=O)cc2)nc1 (stereo not drawn)
not listed: CP247
inactive: all other assays above

NNCCc1ccccc1
not listed: CP250
inactive: all other assays above

Nc1nc2c(ncn2COCCO)c(=O)[nH]1
inactive: all assays above

COc1ccc2nc(S(=O)Cc3ncc(C)c(OC)c3C)[nH]c2c1 (stereo not drawn)
not listed: CP247
inactive: all other assays above

NC[C@H](O)c1ccc(O)c(O)c1
inactive: all assays above

Clc1cccc(Cl)c1NC1=NCCN1
inactive: all assays above

NCCc1ccc(O)c(O)c1
inactive: all assays above

NS(=O)(=O)c1cc2c(cc1Cl)NC=NS2(=O)=O
inactive: all assays above

Cc1[nH]c(=O)c(C#N)cc1-c1ccc2nccn2c1
inactive: all assays above

CC(=O)Oc1ccccc1C(=O)O
inactive: all assays above

CC(C)NCC(O)COc1ccc(COCCOC(C)C)cc1 (stereo not drawn)
inactive: all assays above

O=NN(CCCl)C(=O)NCCCl
inactive: all assays above

Cc1[nH]c(=O)c(C#N)cc1-c1ccncc1
not listed: CP250
inactive: all other assays above

N=c1nc(N2CCCCC2)cc(N)n1O
inactive: all assays above

Cc1ccc(N(CC2=NCCN2)c2cccc(O)c2)cc1
inactive: all assays above

N#Cc1ccc(C(c2ccc(C#N)cc2)n2cncn2)cc1
inactive: all assays above

NCCCC(N)(C(=O)O)C(F)F (stereo not drawn)
inactive: all assays above

Oc1ccc(C2CNCCc3c2cc(O)c(O)c3Cl)cc1 (stereo not drawn)
inactive: all assays above

Cc1cn[nH]c1
inactive: all assays above

NC(=O)c1cnccn1
inactive: all assays above

Cc1ccccc1C(OCCN(C)C)c1ccccc1 (stereo not drawn)
inactive: CP250
active: CP203 13.5 µM

CCCc1nc2c(C)cc(-c3nc4ccccc4n3C)cc2n1Cc1ccc(-c2ccccc2C(=O)O)cc1
inactive: CP201 | CP203 | CP250
active: CP237 4.47 µM

CCCc1nn(C)c2c(=O)[nH]c(-c3cc(S(=O)(=O)N4CCN(C)CC4)ccc3OCC)nc12
not listed: CP237
inactive: all other assays above

CC(c1cc2ccccc2s1)N(O)C(N)=O (stereo not drawn)
not listed: CP215
inactive: all other assays above

Cc1c(C)c2c(c(C)c1O)CCC(C)(COc1ccc(CC3SC(=O)NC3=O)cc1)O2 (stereo not drawn)
inactive: CP201 | CP238 | CP250 | CP252

O=C1CCc2cc(OCCCCc3nnnn3C3CCCCC3)ccc2N1
inactive: CP201 | CP203 | CP211 | CP215 | CP237
active: CP238 3.16 µM

N[C@@H]1CONC1=O
not listed: CP247
inactive: all other assays above

Clc1ccc(Nc2nnc(Cc3ccncc3)c3ccccc23)cc1
not listed: CP217 | CP237 | CP247
inactive: all other assays above

CCCCNc1cc(C(=O)O)cc(S(N)(=O)=O)c1Oc1ccccc1
not listed: CP215
inactive: all other assays above

Nc1ccc(S(=O)(=O)Nc2ccnn2-c2ccccc2)cc1
not listed: CP215
inactive: all other assays above

Cc1oncc1C(=O)Nc1ccc(C(F)(F)F)cc1
not listed: CP215
inactive: all other assays above

C1COC(NC(C2CC2)C2CC2)=N1
active: CP247 11.2 µM
inactive: CP201 | CP203 | CP211

Cc1cc2c(C(C)C)c(O)c(O)c(C=O)c2c(O)c1-c1c(C)cc2c(C(C)C)c(O)c(O)c(C=O)c2c1O
active: CP237 10 µM | CP247 11.2 µM

NC(N)=NC(=O)c1nc(Cl)c(N)nc1N
inactive: CP201 | CP211 | CP252
active: CP203 19 µM | CP237 8.91 µM

OC(CN1CCC(Cc2ccc(F)cc2)CC1)c1ccc(Cl)cc1 (stereo not drawn)
active: CP237 2.51 µM
inactive: CP201 | CP211 | CP252

Cn1cnc([N+](=O)[O-])c1Sc1ncnc2nc[nH]c12
inactive: CP201 | CP203 | CP211 | CP215 | CP237
active: CP247 6.31 µM

CN1CCN(CCCN2c3ccccc3Sc3ccc(C(F)(F)F)cc32)CC1
inactive: CP201
active: CP203 15.1 µM | CP237 12.6 µM | CP238 3.16 µM | CP250 8.91 µM | CP252 14.1 µM

C#Cc1cccc(Nc2ncnc3cc(OCCOC)c(OCCOC)cc23)c1
active: CP237 12.6 µM

CCOC(=O)C1=C[C@]2(CC)CCCN3CCc4c(n1c1ccccc41)[C@@H]32
active: CP203 16.9 µM | CP217 11.2 µM

CC(C)C[C@H](NC(=O)[C@@H](O)[C@H](N)Cc1ccccc1)C(=O)O
active: CP203 6.01 µM | CP211 6.01 µM | CP215 6.75 µM | CP217 6.31 µM | CP237 4.47 µM | CP238 12.6 µM | CP247 6.31 µM | CP250 10 µM | CP252 6.31 µM

CCOC(=O)C1=C[C@@]2(CC)CCCN3CCc4c(n1c1ccccc41)[C@H]32
active: CP203 15.1 µM | CP211 13.5 µM | CP215 10.7 µM

O=c1n(CCCN2CCN(c3cccc(Cl)c3)CC2)nc2ccccn12
not listed: CP215
inactive: all other assays above

CCOC(=O)N1CCC(=C2c3ccc(Cl)cc3CCc3cccnc32)CC1
inactive: CP238
active: CP217 3.98 µM | CP237 8.91 µM | CP250 3.55 µM | CP252 2 µM

CNC[C@H](O)c1cccc(O)c1
not listed: CP215
inactive: all other assays above

From PubChem BioAssay (NCATS)
